In the supplement of paper PMC10849652:
The full data set covers some 8,800 targets. This sample favours those with a hit. About 0.5% of all pairs of compound and target were hits.

Tests used:
Test in all cases: log2 fold change, soluble protein after heating vs DMSO (PISA); higher = thermal stabilisation; K562 lysate, 10 uM; active = over 0.2 and 3.5 SD of the protein, either way, in both replicates (recomputed)
erlotinib = compound: C#Cc1cccc(Nc2ncnc3cc(OCCOC)c(OCCOC)cc23)c1 [erlotinib]
Outline: (§1)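 Dounce homogenisation of K562 pellets in PBS pH 7.4 with 1 mM MgCl2 produced a crude extract, used at 1 mg/mL protein. Exposure to 10 μM compound lasted 30 min, and aliquots were then heated for 3 min across 48°C-58°C, pooled and brought to 0.5% NP-40 at 4°C. The supernatant after 21,000xg for 90 min was quantified by TMTpro 16plex LC-MS/MS with channel sums equalised. Duplicate values are given as log-two fold change in thermal stability relative to solvent controls.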

[1] = compound: C/C(=N\NC(=O)C1=CC(=CC=C1)S(=O)(=O)N2CCOCC2)/C3=C(C=CC(=C3)Cl)O
Outline: as §1

[2] = compound: C1=CC(=CC=C1C2=NC3=C(N2)C=C(C=C3)C(=O)N)OC4=CC=C(C=C4)Cl
Outline: as §1

[3] = compound: C1=CC2=C(C=CC(=C2)/C=C\3/C(=O)NC(=NCC4=CC=CS4)S3)N=C1
Outline: as §1

[4] = compound: C1=CC2=NC=CN=C2C=C1/C=C/3\C(=O)NC(=O)S3
Outline: as §1

[5] = compound: C1=CC=C(C=C1)C2=NC(=C(N2)C3=CC=NC=C3)C4=CC(=C(C=C4)Cl)O
Outline: as §1

[6] = compound: C1=CC=C2C(=C1)C3=NNC4=CC=CC(=C43)C2=O
Outline: as §1

[7] = compound: C1CCN(C1)C(=O)NC2=CC=CC(=C2)NC3=NC=C(C(=N3)NCCC4=CN=CN4)Br
Outline: as §1

[8] = compound: C1CN(CCC1(CC2=CC=C(C=C2)Cl)N)C3=NC=NC4=C3C=CN4
Outline: as §1

IRAK-1-4 Inhibitor I = compound: C1COCCN1CCN2C3=CC=CC=C3N=C2NC(=O)C4=CC(=CC=C4)[N+](=O)[O-] [IRAK-1-4 Inhibitor I]
Outline: as §1

Measured: log2 fold change

AKAP8L (UniProt Q9ULX6)
UniProt Q9ULX6, sequence (Q9ULX6 whole entry, looked up): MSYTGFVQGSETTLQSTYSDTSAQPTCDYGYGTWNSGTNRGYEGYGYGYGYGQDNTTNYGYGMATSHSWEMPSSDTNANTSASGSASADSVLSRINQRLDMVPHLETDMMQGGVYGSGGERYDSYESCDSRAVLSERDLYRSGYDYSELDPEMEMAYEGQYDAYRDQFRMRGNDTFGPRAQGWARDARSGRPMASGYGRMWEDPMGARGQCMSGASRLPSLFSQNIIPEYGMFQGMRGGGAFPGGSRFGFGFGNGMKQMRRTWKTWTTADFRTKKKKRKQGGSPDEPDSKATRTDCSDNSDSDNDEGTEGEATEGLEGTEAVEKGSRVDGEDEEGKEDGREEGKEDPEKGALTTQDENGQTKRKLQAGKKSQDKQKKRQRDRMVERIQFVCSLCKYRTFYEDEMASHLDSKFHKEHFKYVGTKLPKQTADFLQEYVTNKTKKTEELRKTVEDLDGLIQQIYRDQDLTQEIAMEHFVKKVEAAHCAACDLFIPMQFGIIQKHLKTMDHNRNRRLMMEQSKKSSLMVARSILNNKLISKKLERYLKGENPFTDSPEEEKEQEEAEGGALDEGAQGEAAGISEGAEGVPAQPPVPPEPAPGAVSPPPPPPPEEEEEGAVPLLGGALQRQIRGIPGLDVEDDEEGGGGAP
inactive: erlotinib 0.061 | [1] 0.093 | [2] 0.032 | [3] 0.002 | [4] 0.017 | [5] 0 | [6] -0.022 | [7] 0.029 | [8] -0.032 | IRAK-1-4 Inhibitor I -0.002

AHCYL1 (UniProt O43865)
inactive: erlotinib -0.015 | [1] 0.018 | [2] -0.034 | [3] -0.009 | [4] -0.006 | [5] 0.008 | [6] -0.073 | [7] -0.024 | [8] 0.009 | IRAK-1-4 Inhibitor I 0.007

ACLY (UniProt P53396)
UniProt P53396, sequence (P53396 whole entry, looked up): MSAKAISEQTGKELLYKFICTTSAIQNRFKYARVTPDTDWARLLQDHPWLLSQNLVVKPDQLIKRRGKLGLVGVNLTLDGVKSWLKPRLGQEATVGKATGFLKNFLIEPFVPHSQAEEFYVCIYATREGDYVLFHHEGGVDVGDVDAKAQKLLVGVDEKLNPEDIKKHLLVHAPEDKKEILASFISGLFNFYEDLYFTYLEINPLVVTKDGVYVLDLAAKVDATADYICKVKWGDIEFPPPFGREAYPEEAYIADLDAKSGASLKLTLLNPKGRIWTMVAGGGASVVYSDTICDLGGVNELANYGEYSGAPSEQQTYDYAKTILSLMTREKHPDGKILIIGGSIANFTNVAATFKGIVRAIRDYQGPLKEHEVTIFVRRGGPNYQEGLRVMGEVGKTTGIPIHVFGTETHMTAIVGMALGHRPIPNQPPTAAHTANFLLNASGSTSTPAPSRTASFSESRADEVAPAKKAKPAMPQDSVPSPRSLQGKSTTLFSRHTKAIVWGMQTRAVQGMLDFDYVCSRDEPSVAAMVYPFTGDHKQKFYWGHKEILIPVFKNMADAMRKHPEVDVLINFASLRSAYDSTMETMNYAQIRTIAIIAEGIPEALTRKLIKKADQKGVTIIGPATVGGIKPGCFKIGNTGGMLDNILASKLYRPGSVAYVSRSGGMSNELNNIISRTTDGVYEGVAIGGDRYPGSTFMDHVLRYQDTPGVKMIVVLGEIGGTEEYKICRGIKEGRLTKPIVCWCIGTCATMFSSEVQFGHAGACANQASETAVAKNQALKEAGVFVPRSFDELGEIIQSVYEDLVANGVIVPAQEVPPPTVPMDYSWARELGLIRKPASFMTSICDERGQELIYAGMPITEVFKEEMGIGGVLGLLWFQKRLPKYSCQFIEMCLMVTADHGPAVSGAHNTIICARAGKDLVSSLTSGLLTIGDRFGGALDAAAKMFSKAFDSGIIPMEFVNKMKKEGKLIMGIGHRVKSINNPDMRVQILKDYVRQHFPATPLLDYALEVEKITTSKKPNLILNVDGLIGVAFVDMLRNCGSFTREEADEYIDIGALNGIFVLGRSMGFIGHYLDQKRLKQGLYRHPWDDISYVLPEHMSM
inactive: erlotinib -0.006 | [1] 0.037 | [2] -0.018 | [3] -0.013 | [4] -0.011 | [5] -0.016 | [6] -0.018 | [7] 0.002 | [8] 0.019 | IRAK-1-4 Inhibitor I -0.01

AP3D1 isoform 5 (UniProt O14617)
inactive: erlotinib -0.013 | [1] -0.004 | [2] -0.006 | [3] 0.011 | [4] 0.001 | [5] -0.007 | [6] -0.015 | [7] -0.015 | [8] -0.001 | IRAK-1-4 Inhibitor I -0.003

ACADS (UniProt P16219)
inactive: erlotinib -0.013 | [1] 0.021 | [2] -0.013 | [3] 0.062 | [4] -0.012 | [5] 0.001 | [6] -0.046 | [7] 0.01 | [8] 0.027 | IRAK-1-4 Inhibitor I 0.017

ARMCX3 (UniProt Q9UH62)
inactive: erlotinib 0.023 | [1] -0.02 | [2] -0.005 | [3] 0.009 | [4] 0.033 | [5] -0.005 | [6] -0.043 | [7] -0.016 | [8] 0.064 | IRAK-1-4 Inhibitor I 0.03

AKR1B1 (UniProt P15121)
inactive: erlotinib -0.044 | [1] -0.001 | [2] -0.006 | [3] 0.012 | [4] -0.009 | [5] -0.047 | [6] -0.044 | [7] -0.043 | [8] -0.003 | IRAK-1-4 Inhibitor I -0.021

ANXA2 isoform 2 (UniProt P07355)
UniProt P07355, sequence (P07355 whole entry, looked up): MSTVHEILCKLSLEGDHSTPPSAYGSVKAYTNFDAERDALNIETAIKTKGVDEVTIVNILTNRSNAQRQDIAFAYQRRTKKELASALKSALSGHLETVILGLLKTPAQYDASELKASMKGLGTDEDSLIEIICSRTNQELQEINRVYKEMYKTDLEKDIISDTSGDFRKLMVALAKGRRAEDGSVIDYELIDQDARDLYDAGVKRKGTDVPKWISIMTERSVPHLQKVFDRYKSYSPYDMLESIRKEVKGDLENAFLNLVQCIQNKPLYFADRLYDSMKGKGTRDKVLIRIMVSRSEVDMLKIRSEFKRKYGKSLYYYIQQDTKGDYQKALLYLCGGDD
inactive: erlotinib -0.009 | [1] 0.041 | [2] 0.023 | [3] -0.003 | [4] 0.003 | [5] 0.004 | [6] 0.025 | [7] -0.006 | [8] -0.001 | IRAK-1-4 Inhibitor I -0.01

ABCF3 (UniProt Q9NUQ8)
inactive: erlotinib 0.005 | [1] 0.013 | [2] -0.049 | [3] 0.011 | [4] 0.009 | [5] -0.011 | [6] -0.065 | [7] 0.022 | [8] -0.033 | IRAK-1-4 Inhibitor I -0.037

ARHGAP6 (UniProt O43182)
inactive: erlotinib 0.013 | [1] -0.145 | [2] -0.04 | [3] 0.061 | [4] 0.07 | [5] 0.041 | [6] -0.005 | [7] -0.016 | [8] 0.037 | IRAK-1-4 Inhibitor I 0.015

AK4 (UniProt P27144)
inactive: erlotinib -0.024 | [1] 0.024 | [2] -0.024 | [3] -0.01 | [4] -0.01 | [5] 0.015 | [6] 0.015 | [7] 0.036 | [8] 0.02 | IRAK-1-4 Inhibitor I -0.002

ABHD17A isoform 2 (UniProt Q96GS6)
UniProt Q96GS6, sequence (Q96GS6 whole entry, looked up): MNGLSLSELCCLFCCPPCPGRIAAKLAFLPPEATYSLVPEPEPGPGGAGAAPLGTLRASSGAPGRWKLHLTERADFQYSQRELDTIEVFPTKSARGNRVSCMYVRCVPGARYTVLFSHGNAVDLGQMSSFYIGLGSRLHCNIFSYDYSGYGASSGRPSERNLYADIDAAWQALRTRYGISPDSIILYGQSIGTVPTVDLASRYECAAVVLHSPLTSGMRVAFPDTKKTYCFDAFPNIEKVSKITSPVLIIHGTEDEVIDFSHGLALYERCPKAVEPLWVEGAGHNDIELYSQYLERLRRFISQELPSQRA
inactive: erlotinib -0.016 | [1] -0.046 | [2] 0.081 | [3] 0.025 | [4] 0.022 | [5] -0.009 | [6] -0.07 | [7] -0.023 | [8] 0.025 | IRAK-1-4 Inhibitor I 0.006

AIMP1 isoform 2 (UniProt Q12904)
UniProt Q12904, sequence (Q12904 whole entry, looked up): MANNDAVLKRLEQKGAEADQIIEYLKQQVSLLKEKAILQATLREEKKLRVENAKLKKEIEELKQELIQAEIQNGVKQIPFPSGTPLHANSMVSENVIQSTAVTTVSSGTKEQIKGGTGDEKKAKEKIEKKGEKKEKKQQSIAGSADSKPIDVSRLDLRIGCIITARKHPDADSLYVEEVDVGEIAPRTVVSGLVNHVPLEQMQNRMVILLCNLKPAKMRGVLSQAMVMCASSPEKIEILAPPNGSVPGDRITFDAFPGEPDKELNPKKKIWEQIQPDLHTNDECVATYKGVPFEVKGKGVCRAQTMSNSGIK
inactive: erlotinib 0.044 | [1] 0.013 | [2] -0.028 | [3] 0.001 | [4] -0.03 | [5] 0.021 | [6] -0.025 | [7] -0.02 | [8] 0.02 | IRAK-1-4 Inhibitor I 0.01

ACTG1 (UniProt I3L4N8)
inactive: erlotinib 0.118 | [1] 0.163 | [2] -0.016 | [3] 0.029 | [4] -0.2 | [5] 0.054 | [6] -0.207 | [7] -0.142 | [8] -0.143 | IRAK-1-4 Inhibitor I -0.013

ARHGEF1 (UniProt M0QZR4)
inactive: erlotinib 0.018 | [1] 0.024 | [2] -0.023 | [3] 0.002 | [4] 0.027 | [5] 0.001 | [6] -0.041 | [7] -0.004 | [8] -0.022 | IRAK-1-4 Inhibitor I -0.031

ANP32A (UniProt P39687)
UniProt P39687, sequence (P39687 whole entry, looked up): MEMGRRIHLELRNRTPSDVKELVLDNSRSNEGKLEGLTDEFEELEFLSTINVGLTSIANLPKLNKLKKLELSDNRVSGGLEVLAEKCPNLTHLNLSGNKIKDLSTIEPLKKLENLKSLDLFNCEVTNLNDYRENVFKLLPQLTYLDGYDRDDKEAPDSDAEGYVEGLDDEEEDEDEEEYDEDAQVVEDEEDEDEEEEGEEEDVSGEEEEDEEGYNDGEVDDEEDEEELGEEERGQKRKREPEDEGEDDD
inactive: erlotinib -0.147 | [1] 0.075 | [2] -0.199 | [3] -0.012 | [4] 0.012 | [5] 0.006 | [6] 0.018 | [7] 0.026 | [8] -0.008 | IRAK-1-4 Inhibitor I 0.013

ACADM isoform 2 (UniProt P11310)
UniProt P11310, sequence (P11310 whole entry, looked up): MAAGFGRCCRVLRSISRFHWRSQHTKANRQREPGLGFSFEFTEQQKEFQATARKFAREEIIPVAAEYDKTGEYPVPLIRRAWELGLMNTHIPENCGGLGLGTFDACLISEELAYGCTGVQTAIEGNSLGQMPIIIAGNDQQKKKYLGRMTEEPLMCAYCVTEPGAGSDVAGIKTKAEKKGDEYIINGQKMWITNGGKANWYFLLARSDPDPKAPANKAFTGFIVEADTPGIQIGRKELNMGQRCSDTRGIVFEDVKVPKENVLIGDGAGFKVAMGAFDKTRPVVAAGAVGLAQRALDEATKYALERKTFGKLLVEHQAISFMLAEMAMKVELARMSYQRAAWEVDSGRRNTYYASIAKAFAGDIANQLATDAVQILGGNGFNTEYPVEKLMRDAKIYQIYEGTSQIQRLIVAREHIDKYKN
inactive: erlotinib -0.088 | [1] 0.049 | [2] -0.034 | [3] 0.23 | [4] 0.085 | [5] 0.101 | [6] -0.032 | [7] -0.032 | [8] -0.003 | IRAK-1-4 Inhibitor I -0.007

AKT2 (UniProt P31751)
UniProt P31751, sequence (P31751 whole entry, looked up): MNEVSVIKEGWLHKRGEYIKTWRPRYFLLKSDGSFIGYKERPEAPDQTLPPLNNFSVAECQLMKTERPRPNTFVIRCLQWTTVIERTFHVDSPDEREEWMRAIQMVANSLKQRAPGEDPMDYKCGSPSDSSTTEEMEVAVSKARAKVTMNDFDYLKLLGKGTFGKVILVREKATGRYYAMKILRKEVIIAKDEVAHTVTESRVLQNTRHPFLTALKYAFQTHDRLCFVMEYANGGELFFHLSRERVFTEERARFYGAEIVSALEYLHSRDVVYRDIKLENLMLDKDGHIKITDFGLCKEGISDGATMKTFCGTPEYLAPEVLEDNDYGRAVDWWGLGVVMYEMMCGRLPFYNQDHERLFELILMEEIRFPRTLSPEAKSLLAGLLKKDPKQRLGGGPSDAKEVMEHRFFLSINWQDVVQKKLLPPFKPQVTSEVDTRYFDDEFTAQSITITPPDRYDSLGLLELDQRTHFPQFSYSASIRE
inactive: erlotinib -0.011 | [1] 0.082 | [2] -0.013 | [3] -0.005 | [4] -0.022 | [5] -0.025 | [6] 0.009 | [7] -0.014 | [8] -0.017 | IRAK-1-4 Inhibitor I -0.045

ALDH1A1 (UniProt P00352)
inactive: erlotinib -0.048 | [1] 0.044 | [2] -0.054 | [3] 0.048 | [4] 0.008 | [5] -0.033 | [6] 0.132 | [7] 0.027 | [8] 0.012 | IRAK-1-4 Inhibitor I -0.029

AFF4 (UniProt Q9UHB7)
inactive: erlotinib -0.003 | [1] -0.152 | [2] 0.007 | [3] -0.063 | [4] 0.021 | [5] 0.048 | [6] 0.003 | [7] 0.032 | [8] 0.016 | IRAK-1-4 Inhibitor I -0.031

ANLN (UniProt Q9NQW6)
UniProt Q9NQW6, sequence (Q9NQW6 whole entry, looked up): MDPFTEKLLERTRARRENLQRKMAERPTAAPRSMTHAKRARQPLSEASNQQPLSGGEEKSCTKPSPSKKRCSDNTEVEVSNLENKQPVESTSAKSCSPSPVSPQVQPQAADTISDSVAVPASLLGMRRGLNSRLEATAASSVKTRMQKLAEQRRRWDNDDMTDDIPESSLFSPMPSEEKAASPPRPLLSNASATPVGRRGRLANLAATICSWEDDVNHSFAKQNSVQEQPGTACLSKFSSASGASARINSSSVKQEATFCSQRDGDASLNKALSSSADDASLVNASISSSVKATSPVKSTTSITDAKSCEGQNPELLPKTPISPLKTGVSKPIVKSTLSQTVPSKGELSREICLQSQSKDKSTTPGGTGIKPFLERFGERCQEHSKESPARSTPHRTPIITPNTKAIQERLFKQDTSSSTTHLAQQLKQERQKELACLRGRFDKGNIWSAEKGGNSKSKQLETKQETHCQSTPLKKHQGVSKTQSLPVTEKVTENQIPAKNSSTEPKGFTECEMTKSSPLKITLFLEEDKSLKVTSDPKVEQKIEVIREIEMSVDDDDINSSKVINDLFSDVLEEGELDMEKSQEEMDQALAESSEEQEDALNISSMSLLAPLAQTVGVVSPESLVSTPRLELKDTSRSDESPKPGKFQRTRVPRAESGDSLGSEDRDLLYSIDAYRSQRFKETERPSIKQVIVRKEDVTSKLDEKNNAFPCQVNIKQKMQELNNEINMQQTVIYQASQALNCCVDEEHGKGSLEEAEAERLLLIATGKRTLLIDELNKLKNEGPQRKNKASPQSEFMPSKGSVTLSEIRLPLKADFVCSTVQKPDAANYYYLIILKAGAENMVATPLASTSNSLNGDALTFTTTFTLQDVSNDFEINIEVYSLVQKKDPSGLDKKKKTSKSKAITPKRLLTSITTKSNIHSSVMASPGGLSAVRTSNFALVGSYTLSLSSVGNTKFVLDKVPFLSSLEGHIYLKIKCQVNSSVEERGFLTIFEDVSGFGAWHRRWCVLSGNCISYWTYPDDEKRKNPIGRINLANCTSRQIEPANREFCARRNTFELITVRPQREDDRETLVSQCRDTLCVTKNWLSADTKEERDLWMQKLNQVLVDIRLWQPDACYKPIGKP
inactive: erlotinib -0.006 | [1] -0.142 | [2] 0.007 | [3] -0.019 | [4] -0.072 | [5] 0.01 | [6] -0.019 | [7] -0.045 | [8] -0.002 | IRAK-1-4 Inhibitor I -0.017

ADK, A0A5F9ZH76
inactive: [4] 0

ANXA13 isoform 2 (UniProt P27216)
inactive: erlotinib -0.078 | [1] 0.111 | [2] -0.121 | [3] -0.019 | [4] -0.083 | [5] -0.029 | [6] 0.029 | IRAK-1-4 Inhibitor I -0.174

ANKRD40 (UniProt Q6AI12)
inactive: erlotinib 0.085 | [1] -0.269 | [2] 0.093 | [3] -0.143 | [4] 0.232 | [5] 0.065 | [6] -0.163 | [7] 0.296 | [8] 0.203 | IRAK-1-4 Inhibitor I -0.091

ANKRD10 (UniProt Q9NXR5)
inactive: erlotinib 0.023 | [1] 0.045 | [2] -0.041 | [3] 0.009 | [4] 0.055 | [5] 0.012 | [6] -0.066 | IRAK-1-4 Inhibitor I -0.059

AGGF1 (UniProt Q8N302)
inactive: erlotinib -0.015 | [1] -0.056 | [2] 0.054 | [3] -0.19 | [4] -0.077 | [5] 0.018 | [6] 0.057 | [7] -0.038 | [8] -0.022 | IRAK-1-4 Inhibitor I 0.023

ARHGEF2 (UniProt V9GYF0)
inactive: [1] -0.056 | [3] -0.125 | [5] 0.012 | [6] 0.078 | [7] -0.009 | [8] -0.058 | IRAK-1-4 Inhibitor I 0.062

ARL13B (UniProt Q3SXY8)
inactive: erlotinib 0.043 | [1] 0.06 | [2] -0.195 | [3] -0.039 | [4] 0.118 | [5] -0.033 | [6] 0.094 | IRAK-1-4 Inhibitor I 0.038

ALKBH1 (UniProt Q13686)
inactive: erlotinib 0.033 | [1] -0.042 | [2] -0.02 | [3] 0.052 | [5] 0.024 | [6] -0.022 | [7] 0.211 | [8] 0.041 | IRAK-1-4 Inhibitor I -0.11
